Source: PubChem (several laboratories)
An excerpt weighted towards active compounds, which were near 4.2% of everything screened.
tim10-1 inh: growth inhibitors of tim10-1 mutant yeast, primary screen, luminescence, uHTS | S. cerevisiae tim10-1 ts strain growth, BacTiter-Glo, 24 h | inhibition, % at 20 µM | 330,000 tested, 2.2% active | AID 463190, 2010;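 active = inhibition of at least 40%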;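 note: mutant grown at 25 °C; 0% = DMSO wells with yeast and 100% = wells holding no yeast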
NLRP3 yeast inh: NALP3 inflammasome inhibitors in reconstituted yeast, primary screen, luminescence, uHTS; inhibition, % at 10 µM; Yeast reconstituted NLRP3/ASC/caspase-1, beta-gal luminescence, 24 h; 330,000 tested, 0.39% active;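 active = inhibition of 50% or more; inactive = inhibition below 50%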;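 note: plate controls were induced DMSO wells for no effect and uninduced yeast grown without galactose for full effect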
tim23-1 inh: growth inhibitors of tim23-1 mutant yeast, primary screen, luminescence, uHTS | inhibition, % at 20 µM | S. cerevisiae tim23-1 growth, BacTiter-Glo luminescence, 24 h | 330,000 tested, 1.3% active | AID 463212, 2010;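 active = growth inhibition of the mutant yeast at or above 50%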;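 note: temperature-sensitive mutant grown at 25 °C; plate controls were DMSO-treated mutant yeast for no effect and medium wells lacking yeast for full effect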
NALP1 inh: NALP1 inflammasome inhibitors in reconstituted yeast, colorimetric, S. cerevisiae, triplicate retest; S. cerevisiae NALP1/ASC/caspase-1 growth, X-gal OD620, 72 h; inhibition, % at 10 µM; 280,000 tested, 0.61% active; AID 2071, 2009; in the data active = inhibition mostly above about 24%, no sharp cut-off; inactive = mostly below about 32%
TIM10 inh: growth inhibitors of isogenic TIM10 control yeast, primary screen, counter-screen for tim10-1 yeast inhibitor project, luminescence, uHTS | S. cerevisiae TIM10 strain growth, BacTiter-Glo luminescence, 24 h | inhibition, % at 10 µM | 330,000 tested, 1.4% active;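 active = inhibition of 40% or more at the single tested concentration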;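 note: wild-type TIM10 isogenic control strain grown at permissive 25 °C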
V-ATPase pH: regulators of yeast V-ATPase proton pumping, primary screen, pHLuorin cytosolic pH fluorescence; S. cerevisiae; response, % at 10 µM; 350,000 tested, 0.37% active; AID 504577, 2011; in the data active = response mostly above about 7.3%, no sharp cut-off; inactive = mostly below about 5.4%; note: actives read high
tim10-1 conf: growth inhibitors of tim10-1 mutant yeast, confirmation, single concentration, luminescence, S. cerevisiae; shares compounds with tim10-1 inh; S. cerevisiae tim10-1 ts strain growth, BacTiter-Glo, 24 h; inhibition, % at 20 µM; 7,400 tested, 56% active;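 active = inhibition of yeast growth at or above a set limit in either of two repeat tests at 20 µM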;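 note: tim10-1 mutant grown at permissive 25 °C to find synthetic lethal compounds; 0% = DMSO yeast wells and 100% = medium wells without yeast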
Numbers without * were called inactive; / = not tested or not shown.

SMILES	tim10-1 inh	NLRP3 yeast inh	tim23-1 inh	NALP1 inh	TIM10 inh	V-ATPase pH	tim10-1 conf
CC[C@@H]1CC=C[C@H]2[C@H]1C(=O)N(Cc1ccccc1)[C@H]2c1ccc(OC)c(Cl)c1	43*	10	38	-4	36	6	29
Cc1ccc(O)c(C2=Nc3ccccc3N=C(c3cccc([N+](=O)[O-])c3)C2)c1	40*	-3	3	14	14	-2	18
CC(C)OCCCn1c(-c2ccc(Br)cc2)c[nH]c1=S	43*	39	-5	-7	39	3	10
CC1CCN(C2=C(NS(=O)(=O)c3ccc(Cl)cc3)C(=O)c3ccccc3C2=O)CC1	40*	-3	39	24	28	2	29
CSc1cccc(NC(=O)/C=C/c2ccc(Cl)cc2)c1	-5	34	8	11	17	2	/
FC(F)C(F)(F)C(F)(F)C(F)(F)c1cc(-c2ccccc2)n[nH]1	48*	5	47	-5	39	-4	30*
CCc1ccc2c(CN3CCN(S(=O)(=O)c4cccs4)CC3)cc(=O)oc2c1	41*	18	34	/	23	2	29
COc1ccc(C2(C(=O)N3CCC(n4nc(-c5ccccc5)oc4=O)CC3)CC2)cc1	41*	-4	38	7	14	3	15
Cc1nc(C(=O)NC2CCCCC2)sc1C1(C)CC(c2cccnc2)=NO1 (centres undefined)	-1	-4	11	/	7	/	/
CCc1ccc([C@@H]2CC=C(C(=O)O)[C@H](c3ccccc3F)N2S(=O)(=O)c2ccc(C)cc2)cc1	41*	11	-1	/	-13	-1	11
COc1ccc(N(CCN2C(=O)c3ccccc3C2=O)C(=O)c2cccc([N+](=O)[O-])c2)cc1	40	18	49	8	35	3	35*
CCC(=O)Nc1cccc(C(=O)/C=C/c2ccccc2)c1	42*	26	34	14	20	/	43*
CC(=O)c1ccc(S(=O)(=O)Oc2ccc(-c3ccc(C(=O)O)cc3)cc2)cc1	-10	-6	10	5	5	1	/
O=C(N/N=C/c1ccc([N+](=O)[O-])o1)c1cn(-c2ccccc2)nc1-c1ccc(Cl)cc1	26	22	-1	-12	30	0	/
O=C(Nc1ccc2c(c1)OCCO2)C(=O)NC1CC1	-9	23	4	4	6	4	/
COc1ccc(CC(=O)Nn2c(-c3ccccc3)nc3ccccc3c2=O)cc1	3	-3	11	31	-11	-3	/
CS(=O)(=O)N1CCC(Oc2ccccc2C(=O)NC(C2CC2)C2CC2)CC1	-10	17	-2	0	3	4	/
CC(C)(C)c1ccc(C(=O)NNc2cc(N3CCCCC3)nc(N3CCCCC3)n2)cc1	40*	36	34	24	23	7	36*
Cc1ccsc1C(=O)OCC(=O)N1CCc2ccccc2C1	22	7	14	8	24	1	/
CCN(CC(=O)Nc1ccc2c(c1)OCCO2)S(=O)(=O)c1ccc(F)cc1	-8	15	12	0	13	5	/
COc1ccc(OC)c(C(=O)COC(=O)c2cc(C)oc2C)c1	23	23	16	-67	26	2	/
O=C(Nc1cccc(Cl)c1)c1csc(-c2ccccc2)n1	44*	21	32	33	22	0	9
O=C(NCCc1csc(-c2ccc(Cl)cc2)n1)c1ccco1	43*	3	23	-5	-6	-2	12
Cc1cc(C)n(-c2ccc(C(=O)OCn3nnc4ccccc4c3=O)cc2)n1	49*	18	41	-2	27	-6	42*
CN(c1ccc(OCC(=O)NCCc2ccccc2)cc1)S(=O)(=O)c1ccc(Cl)cc1	19	23	12	/	4	3	/
SMILES	tim10-1 inh	NLRP3 yeast inh	tim23-1 inh	NALP1 inh	TIM10 inh	V-ATPase pH	tim10-1 conf
O=C(COC(=O)COc1ccc(Br)cc1)NC1CCS(=O)(=O)C1 (centres undefined)	/	/	/	/	/	1	/
Cc1ccc(C)c(/C=N/n2cc(-c3ccccc3)[nH]c2=S)c1	35	2	3	-6	35	-1	/
O=C1CC(SCc2nc3ccccc3[nH]2)C(=O)N1c1ccc(F)c(Cl)c1 (centres undefined)	54*	-3	21	-1	35	5	42*
Cc1ccc(NC(=O)c2cc(-c3ccccc3)nn2-c2ccccc2)cc1	45*	13	21	/	33	0	32*
CCC(C)NS(=O)(=O)c1ccc(NC(=O)c2ccc([N+](=O)[O-])cc2Cl)cc1 (centres undefined)	46*	4	31	24	25	1	31*
COc1ccc(OC)c(NC(=O)Cc2coc3ccc4ccccc4c23)c1	42*	27	23	14	30	-1	8
Cc1cc(C)n2nc(C)c(-c3ccccc3)c2n1	16	3	15	/	1	-4	/
Cc1ccc(-c2nnnn2-c2ccc(C)cc2)cc1	33	27	45	6	27	6	/
Cc1cc(C(=O)CCC(=O)NC(C)c2ccc(S(N)(=O)=O)cc2)c(C)s1 (centres undefined)	-19	15	-8	/	-7	-1	/
O=C(Nc1cccc(-c2cccc(F)c2)c1)C1CCN(C2CCOCC2)CC1	43*	5	12	16	-24	-3	-54
O=C(NN=Cc1cc(Cl)ccc1[N+](=O)[O-])c1ccco1	/	/	/	/	/	2	/
CC(C)(C)OC(=O)C[C@@H]1C/C=C\C[C@H](CC(=O)NCCO)C(=O)N2CCC[C@@H]2COC1=O	-1	22	-10	/	0	9	/
COc1ccc(OC)c(NC(=O)CCN2C(=O)c3ccccc3C2=O)c1	9	24	10	15	-1	-2	/
CCCc1cc(=O)oc2cc(C)cc(OC(C)C(=O)NCCCn3ccnc3)c12 (centres undefined)	12	-6	1	9	2	-1	/
Cc1cc(C)nc(OC(=O)c2c(Cl)cc(Cl)cc2Cl)n1	44*	13	36	2	22	-2	33*
COc1ccc(S(=O)(=O)N2CN(Cc3ccco3)c3nc4ccccc4nc32)cc1	47*	-8	27	17	20	0	27
CCN(CC)CCn1c2c(c(SCC(=O)NCc3ccccc3)nc1=O)CCC2	7	-2	0	/	4	-7	/
N/C(=N/O)c1nc(N2CCCC2)nc(N2CCCC2)n1	-5	7	-9	/	-6	-5	/
